SMN2 splice up: qHTS Assay for Enhancers of SMN2 Splice Variant Expression | Potency, µM (highest dose often 46.1 µM), for the others: top-dose activity change, positive = activation, usual class: activators | 210,000 compounds, 2.8% hits | HEK293 SMN2-luciferase splicing reporter, luminescence, 30-36 h | AID 1458, 2008; also: % of control where 0% means no effect; nearly all actives have a fitted effect of over 55% in size
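HEK293 cells carry an SMN2 minigene-luciferase reporter in which exon 7 inclusion puts luciferase in frame. Cells were seeded at 2000 cells/well, attached for 10-12 hours, then exposed to compounds for 30-36 hours at 37C before ONE-Glo luminescence.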
ELG1 genotoxic: qHTS screen for small molecules that induce genotoxicity in human embryonic kidney (HEK293T) cells expressing luciferase-tagged ELG1; HEK293T ELG1-luciferase reporter, luminescence, 16 h; AID 504466, 2011; 330,000 compounds, 1.3% hits; Potency, µM (highest dose often 46 µM), without a hit: at the top dose activity change, positive = activation, hits mostly activators; also: % of control where 0% means no effect; nearly all actives have a fitted effect of over 60% in size
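Cells (2,000/well) expressing the ELG1-luciferase fusion are dosed by pin tool and kept 16 hr at 37 °C, 5% CO2. Signal comes from ONE-Glo luciferase reagent after 30 min at room temperature.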
NPC1 prom act: qHTS Assay for NPC1 Promoter Activators. Potency, µM (top dose mostly 9.22 µM), inactives show top-dose activation, actives largely listed as activators. 320,000 compounds, 2.4% hits. Huh7 NPC1 promoter luciferase reporter, 24 h; also: % of control where 0% means no effect; nearly all actives have a fitted effect of over 60% in size
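NPC1 promoter–luciferase Huh7 cells; 24 h compound; luminescence.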
FLuc modulator: qHTS profiling assay for firefly luciferase inhibitor/activator using purifed enzyme and Km concentrations of substrates (counterscreen for miR-21 project) | Potency, µM (top dose mostly 57.5 µM), for inactives: at the top dose activity change, negative = inhibition, most hits filed as inhibitors | purified FLuc, Km substrates, luminescence inhibition | AID 588342, 2011 | Luciferin 4-monooxygenase (Photinus pyralis), P08659 | 360,000 compounds, 6.9% hits;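 also: plate controls were vehicle for no effect and reference inhibitor for full effect; nearly all actives have a fitted effect of over 55% in size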
Target sequence (P08659 whole entry, looked up): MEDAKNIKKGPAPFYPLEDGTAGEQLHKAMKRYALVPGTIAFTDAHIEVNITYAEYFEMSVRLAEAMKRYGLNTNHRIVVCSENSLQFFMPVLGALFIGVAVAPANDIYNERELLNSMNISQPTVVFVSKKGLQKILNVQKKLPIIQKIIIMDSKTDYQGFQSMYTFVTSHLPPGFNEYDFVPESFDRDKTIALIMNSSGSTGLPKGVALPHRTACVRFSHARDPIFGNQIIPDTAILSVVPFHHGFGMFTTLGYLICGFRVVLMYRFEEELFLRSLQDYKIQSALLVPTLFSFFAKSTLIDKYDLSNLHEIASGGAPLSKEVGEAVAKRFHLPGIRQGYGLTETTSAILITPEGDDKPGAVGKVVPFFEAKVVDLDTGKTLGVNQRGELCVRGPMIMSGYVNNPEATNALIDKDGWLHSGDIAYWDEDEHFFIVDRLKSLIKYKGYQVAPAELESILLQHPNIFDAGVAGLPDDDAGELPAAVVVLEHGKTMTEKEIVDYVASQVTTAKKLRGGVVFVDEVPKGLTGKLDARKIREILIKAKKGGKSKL
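Biochemical qHTS of compounds, final roughly 60 µM downward over six points, against 10 nM purified firefly luciferase using Km concentrations of substrates (10 uM D-luciferin, 10 uM ATP) in Tris acetate pH 7.5 buffer; luminescence output.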
Rab9 prom act: qHTS Assay for Rab9 Promoter Activators. Potency, µM (top dose mostly 9.22 µM), without a hit: top-dose activation, negative = inhibition, actives largely listed as activators. Huh7 Rab9 promoter-luciferase reporter, luminescence, 24 h. 320,000 compounds, 2.8% hits; also: % of control where 0% means no effect; nearly all actives have a fitted effect of over 60% in size
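Huh7 reporter line, Rab9 promoter upstream of luciferase. Compound exposure 24 h at 37 °C in reduced-serum medium with 10% FBS. Read-out: luminescence.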
The depositor's hits bear a star; ? = inconclusive; · = no result shown; [ ] = remark or other dose. An excerpt weighted towards active compounds, which were near 7.4% of everything screened. Calls follow the shape of the dose curve; as a rule, active = well fitted curve in the direction sought with a large enough effect; inconclusive = small, poorly fitted or top-dose-only effect, or another doubt; inactive = no such curve, though single readings can be large; an effect the other way counts as inactive or inconclusive. Potency is read from the fitted curve at half-maximal effect.

SMILES	SMN2 splice up	ELG1 genotoxic	NPC1 prom act	FLuc modulator	Rab9 prom act
COc1cc(/C=N/Nc2ccccc2C(F)(F)F)ccc1O	·	17.9%	9.6%	13.5µM*	?
CN(Cc1ccccc1)C(=O)c1cc2c(s1)-c1ccc(Cl)cc1SC2	2.2%	·	·	-15.5%	·
Cc1cc(N2CCC(C)CC2)n2ncc(-c3ccccc3)c2n1	-38.3%	0.411µM*	0.355µM*	0.757µM*	0.316µM*
O=C(O)c1ccc(S(=O)(=O)N2CCCC2)cc1	·	-5.3%	-0.4%	-0.2%	3.9%
COc1ccc(/C=N/n2c(SC)nnc2-c2ccccc2)c(OC)c1OC	14.1µM*	2.6%	-32.6%	-4.7%	-13.6%
COc1ccc(OCc2nnc(SCC(=O)Nc3cccc(Cl)c3)o2)cc1	·	-0.3%	-2.5%	19µM*	-0.2%
COc1cc(/C=N\NC(=O)c2sc(N)nc2C)cc(OC)c1OC	9.7%	6.9%	-0.2%	15.1µM*	12.3%
Cc1cccc(NC(=O)C2C3C=CC(O3)C2C(=O)O)c1 (stereo not drawn)	·	-6.5%	-0.7%	-2.0%	0.7%
CCCOc1ccc(OCCSc2ncccn2)cc1	15.8µM*	10.3µM*	3.16µM*	6.75µM*	3.98µM*
CN1CCN(C(=S)c2ccc(-c3cccc(Cl)c3Cl)o2)CC1	·	?	?	4.78µM*	?
CC1CCN(S(=O)(=O)c2ccc3nc(Nc4cccc(F)c4)ccc3c2)CC1	·	·	·	0.0%	·
COc1cccc(NC(=O)Nc2cccnc2)c1	·	1.6%	17.4%	16.9µM*	4.6%
Cc1ccccc1-c1nn2c(=O)cc(CN3CCN(C(=O)c4ccccc4Br)CC3)nc2s1	·	·	·	6.0%	·
CCOC(=O)CNC(=O)CSc1nnc(NC(=O)c2ccc(C)cc2)s1	5.01µM*	?	1.78µM*	0.601µM*	0.562µM*
CC(C)OC(=O)c1sc2nc(-c3ccccc3)ccc2c1N	-31.1%	?	0.316µM*	0.301µM*	0.447µM*
O=C1ON=C(c2ccccc2)/C1=C/c1ccc(OS(=O)(=O)c2ccccc2)cc1	-16.9%	2.3%	0.5%	-19.0%	-0.6%
CCc1nnc(NC(=O)CSc2nc(C)cc(C)c2C#N)s1	11.2µM*	?	?	?	0.501µM*
CCn1nnnc1SCC(=O)Nc1nnc(C(C)C)s1	0.398µM*	5.5%	-2.3%	4.6%	-5.4%
O=C(NC(=O)c1ccccc1)NC1(C(F)(F)F)OCCO1	15.8µM*	?	2.51µM*	10.7µM*	3.98µM*
S=C(NCCc1ccc(Cl)cc1)NC1CCCCC1	·	-7.4%	3.98µM*	19µM*	?
COc1cc(C2CC(=O)Nc3c2c(C)nn3-c2nncc(-c3ccccc3)n2)cc(OC)c1OC (stereo not drawn)	·	·	·	-10.9%	·
c1ccc(-c2csc(-c3cccnc3)n2)cc1	·	14.0%	17.0%	19µM*	?
COc1ccc(C(=O)OCCc2cc3ccccc3c(=O)o2)cc1	·	7.5%	2.7%	?	-8.5%
O=C(CSc1nccn1-c1ncc(C(F)(F)F)cc1Cl)c1ccc(Br)cc1	-34.4%	?	3.55µM*	-18.2%	1.58µM*
CCOC(=O)c1ccc(N=Nc2c(C)c(C#N)c(O)[nH]c2=O)cc1	49.9%	?	15.8%	2.69µM*	4.47µM*
SMILES	SMN2 splice up	ELG1 genotoxic	NPC1 prom act	FLuc modulator	Rab9 prom act
O=C(Cc1ccc(Cl)cc1)Nc1ccc(-c2cc3ccccc3oc2=O)c(Cl)c1	-19.7%	-2.5%	-25.6%	-19.1%	-19.2%
CN1CCSc2ccc(C(=O)NCc3ccccc3)cc21	-4.1%	8.8%	-3.8%	?	14.7%
COc1cc(/C=C/c2nc(C#N)c(N3CCCCC3)o2)cc(OC)c1OC	17.4%	·	·	?	·
COc1cccc(C(=O)Nc2nnc(SCC(=O)NC3CCCC3)s2)c1	·	?	?	2.69µM*	?
Cc1cccc(NCc2ccc(N(C)C)cc2)n1	·	18.3µM*	?	10.7µM*	?
C[N+]1(C)CC(O)[C@H](C(=O)[O-])C1 (stereo partly drawn)	5.6%	·	·	·	·
COc1ccc(C(=O)Nc2ccccc2C(=O)NC(Cc2ccc(O)cc2)C(=O)NNC(=O)c2ccncc2)cc1 (stereo not drawn)	29.3%	2.0%	-1.3%	12µM*	12.8%
COc1ccccc1/C=N/NC(=O)c1ccc(Br)cc1	6.6%	-5.1%	-3.3%	13.5µM*	0.7%
O=C(c1cc2ccccc2oc1=O)N1CCN(c2ccc(F)cc2)CC1	-2.5%	·	·	-1.6%	·
CCNC(=O)c1ccccc1-c1nc(-c2ccccc2Cl)no1	-14.2%	2.7%	19.6%	19µM*	7.1%
O=C(O)c1ccnc2c(O)cccc12	·	·	26.3%	-3.1%	?
N/C(=N\OC(=O)Cc1cccs1)c1ccc([N+](=O)[O-])cc1	?	9.9%	2.4%	?	-1.3%
CCc1ccc(NC(=O)CSC2=Nc3ccccc3C3=NC(CCC(=O)NCc4ccccc4OC)C(=O)N23)cc1 (stereo not drawn)	·	·	·	-11.3%	·
O=C(OCc1ccc(F)cc1)c1ccc2ccccc2n1	11.8%	3.1%	1.0%	19µM*	-0.2%
Cc1cccc(Cc2c(C)nc3nc(SCC(=O)NCc4ccc(F)cc4)nn3c2C)c1	-30.1%	·	·	-8.8%	·
COc1ccccc1Nc1ccc(Nc2ccccc2OC)nn1	·	?	?	9.53µM*	?
N#Cc1cn(-c2ccccc2)nc1-c1ccc2c(c1)OCCO2	14.1µM*	?	?	-12.0%[2.3 µM]	3.98µM*
COc1ccc2nc(SCC(=O)NC(C)C)[nH]c2c1	-19.8%	22.1%	22.3%	0.3%	24.0%
COc1cccc(/C(C)=N/NC(=O)c2ccc(N(C)C)cc2)c1	?	?	?	19µM*	3.55µM*
CCOc1ccc(N=C(/C(C(=O)C(=O)N2CCOCC2)=C(/O)c2ccccc2)c2ccccc2)cc1	·	?	3.98µM*	?	?
N/C(=N\OC(=O)c1cccc(Cl)c1)c1cccnc1	11.3%	10µM*	17.0%	6.75µM*	10.5%
CCC(C)NC(=O)COCc1cc(-c2ccc3c(c2)OCO3)on1 (stereo not drawn)	·	2.2%	6.0%	?	-1.8%
CC(C)(C)c1ccc2c(c1)C(=O)c1ccccc1C2=O	·	?	0.891µM*	1.35µM*	0.562µM*

Screening data (PubChem BioAssay)
